Assay outcomes: PubChem, National Center for Advancing Translational Sciences (NCATS)
BAZ2B block: qHTS Assay for Inhibitors of BAZ2B | Bromodomain adjacent to zinc finger domain protein 2B (Homo sapiens), Q9UIF8 | AlphaScreen BAZ2B-H3K14Ac peptide displacement | Potency, µM (top dose mostly 114 µM), actives largely listed as inhibitors | hit rate 4.4% among 360,000; also: nearly all actives have a fitted effect of over 60% in size
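BAZ2B (50 nM) with biotin-H3(5-23)K14Ac peptide (50 nM) in PBS pH 7.4, 0.01% Tween-20, preformed 30 min, then compound 30 min at room temperature; top concentration 110uM. AlphaScreen streptavidin donor/nickel chelate acceptor beads (10 ug/mL final), 20 min dark, signal read.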
HP1b binding inh: HTS for Inhibitors of HP1-beta Chromodomain Interactions with Methylated Histone Tails. Chromobox protein homolog 1 (Homo sapiens), P83916. AlphaScreen HP1-beta / biotin-H3K9me3 peptide binding. Potency, µM (doses to about 114 µM), actives largely listed as inhibitors. hit rate 0.56% among 390,000; also: nearly all actives have a fitted effect of over 70% in size
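Compound inhibition of the preformed complex between 50 nM HP1-beta and 50 nM biotinylated H3K9me3 peptide was read by AlphaScreen. Buffer was PBS pH 7.4 with 0.01% Tween-20. Incubations ran 30 min at room temperature, with 10 ug/mL donor/acceptor beads.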
JMJD2A Tudor: qHTS Assay for Inhibitors of JMJD2A-Tudor Domain | Potency, µM (titrated, usually from 114 µM), hits mostly inhibitors | AlphaScreen JMJD2A-Tudor / H3K4me3 peptide binding | hit rate 4.4% among 390,000 | AID 504339, 2011 | Lysine-specific demethylase 4A (Homo sapiens), O75164; also: nearly all actives have a fitted effect of over 50% in size
Sfp PPTase inh: qHTS Assay for Inhibitors of Bacillus subtilis Sfp phosphopantetheinyl transferase (PPTase) | hit rate 3.5% among 310,000 | Biochemical Sfp PPTase activity, qHTS | Potency, µM, usual class: inhibitors | 4'-phosphopantetheinyl transferase ffp (Bacillus subtilis), Q9F4F7;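 also: the enzyme is Sfp with the accession as filed and its product quenches rhodamine fluorescence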
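Buffer: 50 mM Hepes-Na pH 7.6, 10 mM MgCl2, 0.01% Nonidet P-40, 0.01% BSA. Enzyme 15 nM, pre-exposed to compound 15 min; substrates then added and fluorescence change tracked over 30 min.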
L3MBTL1 block: qHTS Assay for the Inhibitors of L3MBTL1; Lethal(3)malignant brain tumor-like protein 1 (Homo sapiens), Q9Y468; AlphaScreen L3MBTL1–H3K9me1 peptide binding; Potency, µM (top dose mostly 57.1 µM), actives largely listed as inhibitors; hit rate 0.66% among 230,000; also: nearly all actives have a fitted effect of over 60% in size
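First, the protein-peptide complex forms for 30 min at room temperature (L3MBTL1 50 nM, biotinylated H3K9me1 peptide 75 nM). Next, compounds are pin-transferred and incubated 30 min. Finally, AlphaScreen beads are added and read after 30 min.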
G9a inh: qHTS Assay for Inhibitors of Histone Lysine Methyltransferase G9a. Histone-lysine N-methyltransferase EHMT2 (Homo sapiens), Q96KQ7. G9a H3K9 monomethylation, AlphaScreen, 2 h. Potency, µM (highest dose often 102 µM), usual class: inhibitors. hit rate 8.8% among 350,000; also: nearly all actives have a fitted effect of over 75% in size
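Using a bead-based AlphaScreen, monomethylated H3K9 product from 2 h room-temperature reactions (G9a 20 nM, peptide 500 nM, SAM 20 uM) was detected with 0.5 ug/mL rabbit anti-H3K9me1 antibody.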
A number is an active result; - = inactive; ? = inconclusive; . = no result given; ! = a repeat was not active; [ ] = dose if it differs, or a comment. A selection: hits, their analogues and other compounds. The true share with any hit is near 12%. Calls follow the shape of the dose curve; as a rule, active = well fitted curve in the direction sought with a large enough effect; inconclusive = small, poorly fitted or top-dose-only effect, or another doubt; inactive = no such curve, though single readings can be large; an effect the other way counts as inactive or inconclusive.

SMILES | BAZ2B block | HP1b binding inh | JMJD2A Tudor | Sfp PPTase inh | L3MBTL1 block | G9a inh
Cc1ccc(CNC(=O)c2cn(C3CCCC3)c(=O)c3c2c2ccccc2n3C)o1 | 56µM | . | . | 1.4µM | . | 11µM
CCCn1nnnc1NC(=O)c1cc(Br)ccc1OC | ? | - | - | - | - | 25.1µM
CCCCCCCCCCCCCCNCCO | . | . | . | - | . | -[12.7 µM]
CCOc1ccc(-c2cccc(NS(=O)(=O)c3cc([N+](=O)[O-])ccc3Cl)c2)nn1 | ? | - | - | . | - | 50.1µM
CCOc1ccc(NC(=S)N(CCCN2CCCC2)Cc2cccn2Cc2ccc(Cl)cc2)cc1 | ? | - | ? | - | . | 39.8µM
CCCCOc1ccc(C2c3c(oc4ccccc4c3=O)C(=O)N2c2nc(C)c(C(=O)OCC)s2)cc1OC (stereo not drawn) | - | - | - | . | . | -
Cc1ccc(Cl)cc1N1CCN(C(=O)COc2cc(=O)n(C)c3ccccc23)CC1 | ? | - | - | . | . | -
CCC1(c2ccccc2)NC(=O)N(CC(=O)N(C)CC(=O)Nc2ccc(F)c(F)c2F)C1=O (stereo not drawn) | - | - | - | . | - | -[0.501 µM]
CCS(=O)(=O)N1CC(=O)N(c2cccc(Cl)c2)C(C)(C(=O)NC2CCCCCC2)C1 (stereo not drawn) | - | - | - | . | . | -
COc1ccc(OC)c(CNc2sc3c(c2C(=O)Nc2cc(OC)ccc2OC)CCCC3)c1 | 22µM | - | ? | . | . | 11µM
O=C1C2=CC[C@H]3C(=O)N(c4cccc(Oc5ccccc5)c4)C(=O)[C@@H]3[C@@H]2[C@H](O)[C@@H]2O[C@H]12 | . | . | . | - | . | .
N#CC1=C(N)NC(=S)C(C(N)=O)C1c1ccccc1F (stereo not drawn) | - | - | - | 0.708µM | . | 50.1µM
COc1ccccc1NC(=O)c1c(NC(=O)COc2ccccc2)sc2c1CCCCC2 | - | - | - | . | . | -
Cc1ccc2c(c1)c1c(n2CC(O)Cn2c(C)nc3ccccc32)C(=O)CCC1 (stereo not drawn) | - | - | - | - | - | -
CCCN(CCC)S(=O)(=O)c1ccc(C(=O)NCc2n[nH]c(=S)n2-c2ccc(Cl)c(Cl)c2)cc1 | ? | - | ? | - | - | 17.8µM
O=C(NCCc1ccccc1)C(=O)NCC(c1cccs1)S(=O)(=O)c1cccs1 (stereo not drawn) | - | - | - | . | . | ?
CC(=O)N1CCC2(CC1)C(C#N)=C(N)Oc1n[nH]c(C)c12 | - | - | - | - | - | -
Cn1nc(-c2ccc(Cl)cc2)c2cc(C(=O)NCCCN3CCOCC3)sc21 | - | - | - | - | - | -
Cc1ccc(CNC(=O)CSc2c3c(nc4cc(Cl)ccc24)CCCC3)o1 | - | - | ? | 18µM | . | ?
CCN(CC)S(=O)(=O)c1cc(NC(=O)c2ccc3c(c2)NC(=O)C(C)S3)ccc1C (stereo not drawn) | - | ? | - | . | - | 1µM
Cc1ccc(C2C3=C(CCCC3=O)N=C3c4ccccc4C(=O)C32)cc1 (stereo not drawn) | 28µM | ? | - | - | - | 45µM
COc1ccccc1CNC(=O)c1cnc2sc(N3CCCCCC3)nn2c1=O | - | - | - | . | . | -
CN1/C(=C/C(=O)CSc2ccccc2C(=O)O)C(C)(C)c2ccccc21 | ? | - | - | 89µM | - | ?
COc1ccc(OC)c(CCNc2nc3cc(OC)c(OC)cc3c3nc(-c4cccnc4)nn23)c1 | - | - | - | . | . | -
Brc1ccccc1CN1CCC(N2CCCCC2)CC1 | . | - | - | - | ? | -
SMILES | BAZ2B block | HP1b binding inh | JMJD2A Tudor | Sfp PPTase inh | L3MBTL1 block | G9a inh
CN(C)c1ccc(C=C2C(=O)OC(C)(C)OC2=O)cc1 | - | - | - | - | . | ?
CCOC(=O)c1ccc2c(c1)[C@@H]1C=CC[C@@H]1[C@H](c1cccc(OC)c1OC)N2 | - | - | - | . | . | -
O=C1C(c2ccc(C(F)(F)F)cc2)=C(Nc2ccc(Cl)cc2)c2ccccc21 | - | - | - | . | . | -
CCOc1ccccc1CNC(=O)c1cc(-c2ccc(Cl)s2)nc2ccccc12 | - | - | - | . | . | -
CCCN1C(=O)/C(=C/c2ccc(C)s2)SC1=Nc1ccc(OC)cc1 | ? | - | ? | - | - | -
Cc1ccc(C(c2sc3nc(-c4ccco4)nn3c2O)N2CCOCC2)cc1 (stereo not drawn) | - | - | - | . | . | -
CCOC(=O)CNCCC(=O)c1ccc(Br)cc1 | ? | - | ? | - | - | 7.08µM
COc1ccc(-c2cn3ccccc3n2)cc1 | - | - | - | - | - | -
O=C1C=C(O)c2ccccc2C1=O | . | . | . | 79µM! | . | .
[O-]/C(=C(\C(=S)NCc1ccc2c(c1)OCO2)[n+]1ccccc1)c1ccc(Cl)s1 | 44.7µM | - | - | 39.8µM | - | 28.2µM
CC1CCCCN1S(=O)(=O)c1ccc(S(=O)(=O)N2CCN(c3ccccc3)CC2)cc1 (stereo not drawn) | - | - | - | - | . | 50.1µM
COc1ccc(OC)c(Nc2nc(-c3c(C)nc4ncccn34)cs2)c1 | ? | - | ? | ? | . | 28.2µM
CN(CCOc1ccccc1)C(=O)c1ccc(N2CCCC2)c([N+](=O)[O-])c1 | ? | ? | ? | - | . | 50µM
Cc1ncsc1CCOC(=O)c1cccnc1 | 50.1µM | - | ? | - | - | ?
CN(C)c1ccc(NC(=O)c2cccc(N3C(=O)C4C5C=CC(C5)C4C3=O)c2)cc1 (stereo not drawn) | - | - | - | - | - | 10µM
CCOC(=O)C1CCCCN1Cc1cn(C)nc1-c1ccccc1F (stereo not drawn) | - | - | - | - | . | -
CCN1CCN(Cc2ccc(NC(=O)c3ccc(C)c(NC(=O)c4nccn4C)c3)cc2C(F)(F)F)CC1 | - | - | - | - | . | -[12.7 µM]
CN1CCN(C(c2ccccc2)c2sc3nc(-c4ccco4)nn3c2O)CC1 (stereo not drawn) | - | - | - | . | . | -
Cc1ccc(C)c(OC(=O)CSc2nnc(-c3ccc4c(c3)OCO4)o2)c1 | - | - | - | . | . | -
COc1ccc(-c2nc3ccc(NC(=O)CO)cc3c(=O)n2Cc2cccc(Cl)c2)cc1COc1ccc(NC(C)=O)cc1 | . | - | 56µM | . | . | .
O=C(Nc1ccncc1)c1ccc(-c2ccccc2)cc1 | - | - | - | - | . | -
O=C(O)c1ccc(CNCc2ccccc2Cl)s1 | - | - | - | . | . | -
COC(=O)N1C2=C(c3ccccc3[C@@H]1CC(=O)Nc1ccc3ccc4cccc5ccc1c3c45)[C@@H]1C(=O)N(c3ccccc3)C(=O)[C@@H]1[C@H](C)C2 | . | . | . | - | . | .
O=C(CN1C2=NCCCN2c2ccccc21)c1ccc(Br)s1 | - | - | - | - | - | 50µM
CC(c1ccccc1)N1C(=O)CC(Sc2ncccc2C(=O)O)C1=O (stereo not drawn) | - | - | - | - | - | 22µM
COc1ccc(Cn2c(=O)c3cccnc3n(CC(=O)Nc3c(C)cc(C)cc3C)c2=O)cc1 | - | - | - | . | . | -
N#Cc1ccc[n+](CC(=O)c2ccc(NC(=O)c3ccccc3)cc2)c1 | - | - | - | - | - | 45µM
COCCCNC(=S)N/N=C/c1ccc(O)cc1 | - | - | - | - | - | -
